Out of some 360,000 compounds screened, about 17,000 (4.7%) were called active. Roughly 5% stayed inconclusive and do not appear here. Rule as the data show it: active = activity change below about -50%; inconclusive = mostly about -30% to -49%; inactive = weaker than that. This excerpt belongs to a sample that is enriched for actives.
Test: qHTS for Inhibitors of Inflammasome Signaling: IL-1-beta AlphaLISA Primary Screen
Conditions: THP-1 LPS/ATP IL-1B secretion, 16 h; at 57.5 µM, stronger effect = lower value
Summary of the method: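 THP-1 cells pretreated 1 hr with compounds (up to 57.5 uM final), then stimulated with LPS (250 ng/mL final) plus ATP (1.25 mM final); secreted IL-1B measured by AlphaLISA after 16 hr, decreased signal indicating inhibition.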
% is scaled to controls: 0 for no effect and ±100 for the full control effect.

Row | SMILES | activity change
1 | O=S(=O)(NCCc1csc(-c2ccccc2)n1)c1cccnc1 | 41.8% (inactive)
2 | CC(=O)Nc1ccc(S(=O)(=O)Nc2ccc(N3CCCCC3)cc2)cc1 | 0% (inactive)
3 | NC(=O)c1ncn([C@@H]2O[C@H](CN=C3NS(=O)(=O)c4ccccc43)[C@@H](O)[C@H]2O)n1 | 21.3% (inactive)
4 | COc1cc(C(=S)N2CCOCC2)cc(OC)c1OC(=O)c1cc([N+](=O)[O-])cc([N+](=O)[O-])c1 | 22% (inactive)
5 | Cc1ccccc1C(=O)NCC(c1ccco1)N1CCc2ccccc21 (configuration not stated) | -20.8% (inactive)
6 | CSc1ncc(Sc2ccccc2)c(C(=O)O)n1 | 5.96% (inactive)
7 | CN1CCN(CCC(=O)N/N=C/C=C2\N(C)c3ccccc3C2(C)C)CC1 | 10.2% (inactive)
8 | Cc1ccc(Nc2c(O)nc[nH]c2=O)cc1C | 13.4% (inactive)
9 | Fc1ccc2[nH]c3c(N4CCN(Cc5ccc6c(c5)OCO6)CC4)ncnc3c2c1 | -94.7% (active)
10 | CCCOc1ccc(F)cc1-c1cc(C(=O)Nc2ccc(F)c(Cl)c2)[nH]n1 | -11.9% (inactive)
11 | COc1ccc(NS(=O)(=O)c2ccc(C)c(C(=O)NCC(c3cccs3)N3CCOCC3)c2)cc1 (configuration not stated) | 2.47% (inactive)
12 | CCOC(=O)C1(Cc2ccc(Cl)cc2)CCN(C(=O)C2=NNC(=O)CC2)CC1 | 5.99% (inactive)
13 | CCN(CC)c1ccc(C(=O)Nn2c(C)nc3ccccc3c2=O)cc1 | 18.5% (inactive)
14 | C=CCSc1nc(Cc2ccc(Cl)cc2)nc2ccccc12 | -12.9% (inactive)
15 | C=CCn1c2ccccc2c2nnc(SC(CC)C(=O)Nc3nc(C)c(C(=O)OCC)s3)nc21 (configuration not stated) | -24.9% (inactive)
16 | O=C(NN=Cc1ccc2c(c1)CCC2)c1ccccc1O | -24.6% (inactive)
17 | CCC(C)(C)n1nnnc1CN1CCN(c2nc3ccc(C)cc3cc2C#N)CC1 | -68.2% (active)
18 | CN(C)CCCN(C(=O)c1ccc(S(=O)(=O)N2CCCCCC2)cc1)c1nc2cc3c(cc2s1)OCCO3 | -66.5% (active)
19 | CC(C)n1c(NCc2c[nH]c3ccccc23)nc2ccccc21 | -81.7% (active)
20 | CCCCOC(=O)CCCc1ccc([N+](=O)[O-])cc1[N+](=O)[O-] | 17.5% (inactive)
21 | O=C(NCCCn1ccnc1)c1ccccc1F | 8.56% (inactive)
22 | COc1ccc(C(CNC(=O)c2ccc(OCc3cscn3)cc2)N2CCCC2)cc1 (configuration not stated) | -24.7% (inactive)

Reference: PubChem BioAssay AID743279 (National Center for Advancing Translational Sciences (NCATS), 2014)
